Measurements taken from ChEMBL document CHEMBL1157539, “Thousands of chemical starting points for antimalarial lead identification” (Nature, 2010).

Test system: Plasmodium falciparum
Experiment: GSK_TCMDC: Inhibition of Plasmodium falciparum 3D7 in whole red blood cells, using parasite LDH activity as an index of growth. Test compounds present at 2uM
Format: functional

Compound | Inhibition [%]
Cc1cc(C(=O)Nc2ccc3c(ccn3C3CCCN(Cc4ccc(C(F)(F)F)cc4F)CC3)c2)no1 (stereo not drawn) | 92
CCCc1ccc(Nc2nc(C)cc(N(CC)CCCN3CCCCC3)n2)cc1.O=C(O)C(F)(F)F | 100
COc1cccc(CCNCCCCCCNCCc2ccc(Cl)cc2)c1.Cl | 100

Test system: Plasmodium falciparum
Experiment: GSK_TCMDC: Inhibition of Plasmodium falciparum Dd2 in whole red blood cells, using parasite LDH activity as an index of growth. Test compounds present at 2uM
Format: functional

Compound | Inhibition [%]
C=CCN1C(=O)C(=Cc2cc(Br)ccc2O)SC1=Nc1ccccc1 | 55
Cl.N#Cc1cccc(-c2ccc(C(=O)Nc3ccc4c(c3)CCN(C3CCC3)CC4)cn2)c1 | 5
COc1ccc2[nH]c(C)cc(=NN=Cc3cc(C)ccc3O)c2c1 | 100
O=C(Nc1ccccc1)N(Cc1ccccc1-c1cccc(CNC2CCCC2)c1)C1CCN(Cc2ccccc2)CC1.O=C(O)C(F)(F)F | 84
COc1ccc2nc(-c3cc(-c4ccc(NC(=O)C(C)C)cc4)cnc3N)[nH]c2c1 | 47
COc1ccc(NC(=O)[C@H](Cc2ccccc2)Nc2cc(C)nc(NCC3CCCCC3)n2)cc1.O=C(O)C(F)(F)F | 83
CS(=O)(=O)NCCCNCc1cccc(-c2csc(-c3nc4ccccc4[nH]3)c2)c1.O=C(O)C(F)(F)F | 9
Cl.Fc1cc(CN2CCCC2)ccc1OCCCN1CCN(c2cccc(Cl)c2Cl)CC1 | 15
c1ccc(CNc2nc(NCCc3c[nH]cn3)nc(NCc3cccc4ccccc34)n2)cc1 | 1
CCNc1cc(C(=O)N[C@@H](Cc2ccccc2Cl)[C@H](O)CNC(C)CCCC(C)C)cc(N2CCCCS2(=O)=O)c1.Cl (stereo partly drawn) | 62
